PubChem BioAssay AID1159580 (chemical genetic matrix, 2015)
About 2,000 (36%) of roughly 5,500 compounds were called active. Not shown: some 18% with an inconclusive outcome. Cut-off read from the data, not from the text of the source: active = normalized growth mostly below about 0.91 (no sharp cut-off); inconclusive = no clear call, values can overlap the other calls; inactive = mostly above about 0.92. The list shows a part of the results.

Assay: chemical genetic growth profiling, strain panel (AID 1159580);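 note: tested at 20 µM; growth read once vehicle control cultures reached saturation at 30 °C; 1 = growth at the plate median or of vehicle wells; lower values mean less growth of the strain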
Conditions: growth OD
[1] = S. cerevisiae deletion strains, locus YAL013W, strain DEP1, hits give low values
[2] = S. cerevisiae deletion strains, locus YBR229C, strain ROT2, hits give low values
[3] = S. cerevisiae deletion strains, locus YDL101C, strain DUN1, hits give low values
[4] = S. cerevisiae deletion strains, locus YDL134C, strain PPH21, hits give low values
[5] = S. cerevisiae deletion strains, locus YDR150W, strain NUM1, hits give low values
[6] = S. cerevisiae deletion strains, locus YEL061C, strain CIN8, hits give low values
[7] = S. cerevisiae deletion strains, locus YGR078C, strain PAC10, hits give low values
[8] = S. cerevisiae deletion strains, locus YHR030C, strain SLT2, hits give low values
[9] = S. cerevisiae deletion strains, locus YHR087W, strain rtc3, hits give low values
[10] = S. cerevisiae deletion strains, locus YJR043C, strain POL32, hits give low values
[11] = S. cerevisiae deletion strains, locus YJR075W, strain HOC1, hits give low values
[12] = S. cerevisiae deletion strains, locus YLR039C, strain RIC1, hits give low values
[13] = S. cerevisiae deletion strains, locus YLR058C, strain SHM2 (second series), hits give low values
[14] = S. cerevisiae deletion strains, locus YLR085C, strain ARP6, hits give low values
[15] = S. cerevisiae deletion strains, locus YLR262C, strain YPT6, hits give low values
[16] = S. cerevisiae deletion strains, locus YML094W, strain GIM5, hits give low values
[17] = S. cerevisiae deletion strains, locus YMR219W, strain ESC1, hits give low values
[18] = S. cerevisiae deletion strains, locus YMR263W, strain SAP30, hits give low values
[19] = S. cerevisiae deletion strains, locus YNL153C, strain GIM3, hits give low values
[20] = S. cerevisiae deletion strains, locus YNL298W, strain CLA4 (second series), hits give low values
[21] = S. cerevisiae deletion strains, locus YNL322C, strain KRE1, hits give low values
[22] = S. cerevisiae deletion strains, locus YNR030W, strain Alg12, hits give low values
[23] = S. cerevisiae deletion strains, locus YPL055C, strain LGE1, hits give low values
[24] = S. cerevisiae deletion strains, locus YPL241C, strain CIN2, hits give low values
[25] = S. cerevisiae deletion strains, locus YPR135W, strain CTF4, hits give low values

Measured: normalized growth

CCCCCCCC1CC/C(=C\c2ccc(/C=C3\CCC(CCCCCCC)C3=O)cc2)C1=O (stereo not drawn)
inactive: [1] 1.01 | [2] 1.01 | [3] 0.985 | [4] 1.01 | [5] 0.936 | [6] 0.999 | [7] 0.998 | [8] 1.07 | [9] 1.01 | S. cerevisiae deletion strains, locus YJL187C, strain SWE1, hits give low values 1.01 | [10] 1.01 | [11] 1.04 | [12] 1.05 | [13] 1.01 | [14] 1.02 | [15] 1.04 | [16] 0.979 | [17] 1 | [18] 1.01 | [19] 1 | [20] 1.04 | [21] 0.994 | [22] 1 | [23] 0.97 | [24] 0.978 | [25] 1.03

COc1ccc(CN(Cc2ccc(OC)cc2)C(=O)c2cccs2)cc1
inactive: [1] 0.976 | [2] 0.974 | S. cerevisiae deletion strains, locus YCL061C, strain MRC1, hits give low values 1.01 | [3] 0.969 | [4] 0.974 | [5] 0.98 | [6] 0.974 | [7] 1 | S. cerevisiae deletion strains, locus YGR229C, strain SMI1, hits give low values 0.976 | [8] 0.971 | [9] 0.959 | [10] 0.994 | [11] 0.976 | [12] 0.92 | [13] 0.99 | [14] 0.97 | [15] 0.925 | [16] 0.953 | [17] 0.992 | [18] 1.01 | S. cerevisiae deletion strains, locus YMR307W, strain GAS1, hits give low values 0.812 | S. cerevisiae deletion strains, locus YNL128W, strain TEP1, hits give low values 0.973 | [19] 0.993 | [20] 0.973 | [21] 0.994 | [22] 0.931 | S. cerevisiae deletion strains, locus YOL006C, strain TOP1, hits give low values 0.95 | [23] 0.945 | [24] 0.995 | [25] 0.952 | S. cerevisiae strains, strain wild type, hits give low values 0.976

CCCCCCCC1CCC/C1=N/OC(=O)c1cccs1 (stereo not drawn)
active: [8] 0.763 | S. cerevisiae deletion strains, locus YLR113W, strain HOG1, hits give low values 0.739 | S. cerevisiae deletion strains, locus YPL256C, strain CLN2, hits give low values 0.858
inactive: S. cerevisiae deletion strains, locus YAR019C, strain CDC15, hits give low values 1.01 | S. cerevisiae deletion strains, locus YBL105C, strain PKC1, hits give low values 1.01 | S. cerevisiae deletion strains, locus YBR135W, strain CKS1, hits give low values 1.01 | S. cerevisiae deletion strains, locus YBR136W, strain MEC1, hits give low values 1 | S. cerevisiae deletion strains, locus YBR160W, strain CDC28, hits give low values 0.997 | S. cerevisiae deletion strains, locus YDL017W, strain CDC7, hits give low values 0.995 | S. cerevisiae deletion strains, locus YDL028C, strain MPS1, hits give low values 0.999 | [3] 0.973 | S. cerevisiae deletion strains, locus YDL108W, strain KIN28, hits give low values 0.996 | S. cerevisiae deletion strains, locus YDL132W, strain cdc53, hits give low values 0.991 | S. cerevisiae deletion strains, locus YDL214C, strain PRR2, hits give low values 0.965 | S. cerevisiae deletion strains, locus YDR052C, strain DBF4, hits give low values 0.983 | S. cerevisiae deletion strains, locus YDR054C, strain cdc34, hits give low values 0.989 | S. cerevisiae deletion strains, locus YDR226W, strain ADK1, hits give low values 0.996 | S. cerevisiae deletion strains, locus YDR477W, strain SNF1, hits give low values 0.957 | S. cerevisiae deletion strains, locus YER123W, strain YCK3, hits give low values 0.947 | S. cerevisiae deletion strains, locus YER133W, strain GLC7, hits give low values 0.97 | S. cerevisiae deletion strains, locus YFL009W, strain cdc4, hits give low values 0.992 | S. cerevisiae deletion strains, locus YFL029C, strain CAK1, hits give low values 1.01 | S. cerevisiae deletion strains, locus YFR003C, strain YPI1, hits give low values 1.01 | S. cerevisiae deletion strains, locus YFR019W, strain FAB1, hits give low values 0.938 | S. cerevisiae deletion strains, locus YFR028C, strain CDC14, hits give low values 0.98 | S. cerevisiae deletion strains, locus YGR040W, strain KSS1, hits give low values 0.967 | S. cerevisiae deletion strains, locus YGR052W, strain FMP48, hits give low values 0.988 | S. cerevisiae deletion strains, locus YGR092W, strain DBF2, hits give low values 0.906 | S. cerevisiae deletion strains, locus YHR079C, strain IRE1, hits give low values 0.871 | S. cerevisiae deletion strains, locus YHR082C, strain KSP1, hits give low values 1.07 | S. cerevisiae deletion strains, locus YHR205W, strain SCH9, hits give low values 0.753 | S. cerevisiae deletion strains, locus YIL147C, strain SLN1, hits give low values 0.992 | S. cerevisiae deletion strains, locus YJL095W, strain BCK1, hits give low values 0.91 | S. cerevisiae deletion strains, locus YJL128C, strain PBS2, hits give low values 1.01 | S. cerevisiae deletion strains, locus YJL157C, strain FAR1, hits give low values 0.967 | S. cerevisiae deletion strains, locus YJR016C, strain ILV3, hits give low values 0.99 | S. cerevisiae deletion strains, locus YJR066W, strain TOR1 (second series), hits give low values 0.934 | S. cerevisiae deletion strains, locus YJR066W, strain TOR1, hits give low values 0.986 | S. cerevisiae deletion strains, locus YKL048C, strain ELM1, hits give low values 0.985 | S. cerevisiae deletion strains, locus YKL067W, strain YNK1, hits give low values 0.939 | S. cerevisiae deletion strains, locus YKL101W, strain HSL1, hits give low values 0.934 | S. cerevisiae deletion strains, locus YKL193C, strain SDS22, hits give low values 1.02 | S. cerevisiae deletion strains, locus YKL203C, strain TOR2, hits give low values 1 | S. cerevisiae deletion strains, locus YLR133W, strain CKI1, hits give low values 0.96 | S. cerevisiae deletion strains, locus YLR403W, strain SFP1, hits give low values 0.945 | S. cerevisiae deletion strains, locus YML070W, strain DAK1, hits give low values 0.902 | S. cerevisiae deletion strains, locus YMR001C, strain CDC5, hits give low values 1.02 | S. cerevisiae deletion strains, locus YMR205C, strain PFK2 (second series), hits give low values 0.944 | S. cerevisiae deletion strains, locus YMR277W, strain FCP1, hits give low values 1.03 | S. cerevisiae deletion strains, locus YNL006W, strain LST8, hits give low values 1.01 | S. cerevisiae deletion strains, locus YNL020C, strain ARK1, hits give low values 0.896 | S. cerevisiae deletion strains, locus YNL161W, strain CBK1, hits give low values 1.02 | S. cerevisiae deletion strains, locus YNL183C, strain NPR1, hits give low values 0.944 | S. cerevisiae deletion strains, locus YNL207W, strain RIO2, hits give low values 0.976 | S. cerevisiae deletion strains, locus YNL222W, strain SSU72, hits give low values 1.02 | S. cerevisiae deletion strains, locus YNL307C, strain MCK1 (second series), hits give low values 0.901 | S. cerevisiae deletion strains, locus YOL078W, strain AVO1, hits give low values 1.02 | S. cerevisiae deletion strains, locus YOL136C, strain PFK27, hits give low values 0.961 | S. cerevisiae deletion strains, locus YOR061W, strain CKA2, hits give low values 0.88 | S. cerevisiae deletion strains, locus YOR119C, strain RIO1, hits give low values 1.03 | S. cerevisiae deletion strains, locus YOR231W, strain MKK1, hits give low values 0.859 | S. cerevisiae deletion strains, locus YOR329C, strain SCD5, hits give low values 1.02 | S. cerevisiae deletion strains, locus YPL031C, strain PHO85, hits give low values 0.935 | S. cerevisiae deletion strains, locus YPL153C, strain RAD53, hits give low values 0.937 | S. cerevisiae deletion strains, locus YPL204W, strain HRR25, hits give low values 0.919 | S. cerevisiae deletion strains, locus YPL209C, strain IPL1, hits give low values 1 | S. cerevisiae deletion strains, locus YPR025C, strain CCL1, hits give low values 1.02 | S. cerevisiae deletion strains, locus YPR106W, strain ISR1, hits give low values 0.999 | S. cerevisiae deletion strains, locus YPR111W, strain DBF20, hits give low values 0.991 | S. cerevisiae deletion strains, strain NNK1, hits give low values 0.987 | S. cerevisiae deletion strains, strain TSCII, hits give low values 0.995
